ROMK mod: human ROMK K+ channel modulation, primary screen; P48048; Tet-inducible ROMK, thallium flux fluorescence; actives lie on both sides; B-score at 10 µM; 2% of 130,000 active; AID 1918;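 active means signal ratio slope over the read window, or its plate-corrected B-score, at least 3 SD from the plate mean, either direction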;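 further: B-score of the F/F0 ratio slope over 7 to 12 s after thallium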
Insulin prom up: MIN6 insulin promoter up-regulation | MIN6 insulin promoter-GFP reporter, high-content imaging; hits give high values | z-score at 5 µM | 0.3% of 190,000 active | AID 1625;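 active means z-score above 3 at 5 µM with at least 500 cells counted in the well; inconclusive means wells under 500 cells, flagged as cytotoxic or low count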
WT yeast gro inh: growth inhibition of WT yeast, mitochondrial fusion screen; mitochondrial fusion phenotypic screen, WT strain; inhibition, % at 10 µM; 2.1% of 190,000 active; AID 1362; in the data active means inhibition above about 58%; tested in S. cerevisiae
KCC2 mod: modulators of human KCC2 chloride dependent transport; Q9H2X9; 2.2% of 190,000 active; B-score of Tl+ flux slope (higher = more flux/activation; lower = inhibition) at 10 µM; KCC2 cells, thallium flux FluoZin-2 fluorescence;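 active means thallium flux slope and its plate-corrected score both differing from the plate sample mean at a set confidence after two filtering rounds, in either direction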;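 further: slope of fluorescence scaled to starting intensity during 10 to 20 s after thallium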
Target sequence (Q9H2X9 whole entry, looked up): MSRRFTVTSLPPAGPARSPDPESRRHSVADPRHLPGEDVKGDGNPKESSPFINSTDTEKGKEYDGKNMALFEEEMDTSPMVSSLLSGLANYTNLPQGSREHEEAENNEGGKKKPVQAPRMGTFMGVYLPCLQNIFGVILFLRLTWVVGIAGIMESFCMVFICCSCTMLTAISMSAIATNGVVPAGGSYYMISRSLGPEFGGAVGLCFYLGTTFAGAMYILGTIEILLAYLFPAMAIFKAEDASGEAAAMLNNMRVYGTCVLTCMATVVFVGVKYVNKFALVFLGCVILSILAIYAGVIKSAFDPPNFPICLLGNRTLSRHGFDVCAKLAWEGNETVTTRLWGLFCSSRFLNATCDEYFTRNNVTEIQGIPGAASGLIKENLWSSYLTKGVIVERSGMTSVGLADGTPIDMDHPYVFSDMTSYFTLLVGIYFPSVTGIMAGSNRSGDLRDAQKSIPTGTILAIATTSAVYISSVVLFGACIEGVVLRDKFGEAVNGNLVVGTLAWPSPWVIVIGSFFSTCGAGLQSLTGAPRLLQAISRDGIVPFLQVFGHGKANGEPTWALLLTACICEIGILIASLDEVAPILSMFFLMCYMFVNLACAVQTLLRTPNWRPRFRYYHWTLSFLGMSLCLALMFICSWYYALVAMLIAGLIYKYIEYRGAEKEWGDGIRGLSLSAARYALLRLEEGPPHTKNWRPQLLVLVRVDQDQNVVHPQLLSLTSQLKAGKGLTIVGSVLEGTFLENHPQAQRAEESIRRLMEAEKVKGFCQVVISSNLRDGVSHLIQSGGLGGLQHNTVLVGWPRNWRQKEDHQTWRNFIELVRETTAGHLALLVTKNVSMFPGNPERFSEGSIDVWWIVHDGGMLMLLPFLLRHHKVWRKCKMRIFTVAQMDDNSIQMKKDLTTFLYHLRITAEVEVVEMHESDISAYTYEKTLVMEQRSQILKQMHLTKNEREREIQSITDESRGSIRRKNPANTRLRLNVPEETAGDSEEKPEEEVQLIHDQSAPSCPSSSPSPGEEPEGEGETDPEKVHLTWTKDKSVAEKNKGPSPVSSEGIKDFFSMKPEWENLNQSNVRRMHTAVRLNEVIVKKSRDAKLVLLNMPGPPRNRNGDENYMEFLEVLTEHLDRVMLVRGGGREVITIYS
Insulin prom inh: TRM-6 insulin promoter activity inhibition | inhibition, % at 2 µM | 0.9% of 130,000 active | AID 1273 | TRM-6 cells (human fetal islet line), insulin promoter-eGFP reporter, imaging; reporter expression induced with tamoxifen;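 active means inhibition above the mean plus 3 SD, with well images judged a real hit on visual review, cut at about 60% in these data, passing the limit was not always enough; inconclusive means inhibition over the cutoff but images rejected on review; inactive means inhibition not above the cutoff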
L major viab: reduces viability of Leishmania major promastigotes; 9% of 200,000 active; resazurin fluorescence viability; inhibition, % at 10 µM; in the data active means inhibition above about 50%;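 further: promastigotes grown with compound for 44 hours at 28 °C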
KCC2 secondary: KCC2 (human) modulation, secondary assay. shares compounds with KCC2 mod. HEK293-KCC2, thallium flux, FluoZin2 fluorescence; hits give high values. normalised thallium flux (F/F0 slope) at 10 µM. 15% of 3,700 active;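 active means thallium flux slope above the same plate's solvent-only control mean plus 3 SD; inconclusive means the two replicate wells disagree; inactive means no significant difference from solvent-only control wells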
KCC2 bumet counter: thallium flux despite bumetanide block in KCC2 cells, secondary assay 3; shares compounds with KCC2 mod; 49% of 3,700 active; normalized thallium flux at 10 µM; HEK293-KCC2 + bumetanide/ouabain, thallium flux FluoZin2; hits give high values;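 active means thallium entry rate above the same plate's blocked-transporter control wells by more than 3 SD; inconclusive means the two repeat wells disagree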;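 further: raw slope of fluorescence over initial fluorescence between 10 and 20 s after thallium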
KCC2 secondary2: KCC2 (human) modulation, second secondary assay | shares compounds with KCC2 mod | HEK293-KCC2, thallium flux FluoZin2 fluorescence; actives lie on both sides; F/F0 rise rate, 10–20 s post-thallium | normalized thallium flux at 10 µM | 23% of 3,700 active | AID 1715;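 active means thallium flux slope more than 3 SD above or below the plate's solvent-only control mean, mostly below; inconclusive means the two repeat wells disagreed; inactive means no significant shift from solvent-only controls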;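 further: raw slope with 0.1% DMSO as baseline and bumetanide as block control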
HEK counter1: acts in parental HEK cells, KCC2 counter-screen. shares compounds with KCC2 mod. HEK293 parental cells, thallium flux FluoZin2, ouabain; baseline-ratio fluorescence slope, 10–20 s after thallium. thallium flux rate (normalised fluorescence) at 10 µM. 46% of 3,700 active. AID 1716;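 active means thallium flux rate significantly above the same plate's solvent-only control wells, beyond their mean plus 3 SD; inconclusive means the two replicate wells gave conflicting results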
KCC2 ouabain: modulates human KCC2 on retest with ouabain; shares compounds with KCC2 mod; HEK293-KCC2, thallium flux FluoZin2 fluorescence; bidirectional: low = inhibitor, high = activator; raw Tl+ flux slope (below DMSO = inhibition, above = activation) at 10 µM; 48% of 3,700 active; AID 1717;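 active means thallium flux slope beyond 3 SD from same-plate DMSO control mean in most replicates, usually higher, sometimes lower; inconclusive means repeat tests gave conflicting results; inactive means no significant difference from controls in most replicates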;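 further: slope of initial-normalized fluorescence between seconds 10 and 20 after thallium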
HEK counter2: parental HEK flux effect, counter-screen 2; thallium flux slope at 10 µM; 33% of 3,700 active; HEK293 parental, thallium flux FluoZin-2 fluorescence slope; shares compounds with KCC2 mod;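 active means thallium flux slope above the same plate's solvent-control mean plus 3 SD in both duplicate wells; inconclusive means duplicate wells that disagreed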;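 further: run without ouabain in cells lacking the KCC2 cotransporter; slope of fluorescence scaled to its starting value between 10 and 20 s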
* marks the source's active call; other numbers are inactive results; ? = inconclusive; / = no result shown. Hits are enriched below; roughly 12% of the tested compounds scored in any of these assays.

SMILES	ROMK mod	Insulin prom up	WT yeast gro inh	KCC2 mod	Insulin prom inh	L major viab	KCC2 secondary	KCC2 bumet counter	KCC2 secondary2	HEK counter1	KCC2 ouabain	HEK counter2
Fc1ccc(-c2onc3ccc(C4OCCO4)cc23)cc1	-0.121	-0.49	5.2	0.6	6.7	-10.4	/	/	/	/	/	/
O=C(CSc1nc2ccccc2s1)Nc1ccc(Cl)c(S(=O)(=O)N2CCOCC2)c1	/	-0.48	33.6	0.446	/	6.3	/	/	/	/	/	/
Cc1sc2ncnc(SCc3ccco3)c2c1C	/	1.01	1.4	2.45	-25.0	-2.2	/	/	/	/	/	/
O=C1CNC(=S)N1c1nc2ccccc2s1	0.0547	-0.34	/	5.31*	/	/	0.00686	0.0104*	0.0314	0.0106*	0.0212	0.0121*
Cc1cccc(C)c1NC(=O)COC(=O)c1nonc1N	/	-0.26	-14.3	1.39	7.1	-2.0	/	/	/	/	/	/
CC1CCc2sc(C(=O)NN=C3CCC(c4ccccc4)CC3)cc2C1 (stereo not given)	-0.112	1.22	-0.8	0.151	3.3	-4.5	/	/	/	/	/	/
CCN(CC)CCn1c(=N)n(CC(=O)c2ccc(Br)s2)c2ccccc21	/	-1.27	/	-1.32	/	/	/	/	/	/	/	/
O=C(Cn1nnc2ccccc21)N/N=C/c1ccco1	/	2.08	-21.1	0.323	/	-8.1	/	/	/	/	/	/
Cc1ccc(C(=O)CSc2nnc(-c3ccco3)n2C)cc1	-0.00746	0.79	11.2	-4.75*	/	-5.5	0.00579*	0.00589	0.0312	0.00747	0.0152*	0.0102
Cc1nn(-c2ccc(F)cc2)c(C)c1NS(=O)(=O)c1ccc(Cl)cc1	/	0.25	14.6	-4.6*	-43.2	8.8	0.00566	0.00487	0.0215*	0.00676	?	0.0102
O=C(CSc1ccc(-c2ccc(F)cc2)nn1)N1CCCCC1	0.629	-1.4	-2.8	-5.29*	/	3.5	0.00631	0.005	0.026	0.00753	0.0144*	0.0104
O=C(NN=C(Cc1ccccc1)Cc1ccccc1)c1ccccc1O	0.884	-0.21	77.0	22.9*	15.0	61.1*	?	0.0624*	0.05*	0.0365*	0.049*	0.0314*
CNc1oc(Cc2cccc3ccccc23)nc1C#N	-1.76	0.05	-0.4	/	58.8	2.4	0.0112	0.00819*	?	0.00791	0.0145*	?
COC(=O)N/N=C/c1c(C)cc(C)cc1C	-0.728	-0.28	5.8	-5.31*	-65.1	-7.8	0.0103	0.00583	0.0325	0.00754	0.0236	0.0109
CC1=C(C(=O)OCCOc2ccccc2)C(c2ccsc2)NC(=O)N1C (stereo not given)	-1.31	-0.28	15.0	-6.61*	0.0	14.8	0.00843	0.00599	0.0301*	0.00381	0.016*	0.0106
O=C(NNC(=S)Nc1cccc(C(F)(F)F)c1)c1ccc(Cl)cc1Cl	/	0.09	36.2	6.29*	-74.2	-4.0	0.00597	0.0266*	0.0325	0.0213*	?	0.0221*
CC(C)Oc1ccc(CNC(=S)N/N=C/c2ccc([N+](=O)[O-])cc2)cc1	/	-1.03	29.9	3.59*	35.7	37.7	0.00932	0.00679	0.0338	0.00384	0.0207	0.0116
Cc1cnc(NC(=O)CSc2nnc(Cc3ccccc3)o2)s1	/	0.48	6.2	-4.44*	/	-3.6	0.00741	0.00513	0.0212*	0.00809	?	0.0109

High-throughput results (PubChem BioAssay)
